TROY signal inh: TROY signaling inhibition. inhibition, % at 10 µM. AID 1347056. Q293 LMP1-TROYcd NF-kB luciferase reporter, 4 h. 360,000 compounds, 0.98% hits;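 active = compounds whose plate-normalised and pattern-corrected inhibition of the luciferase reporter signal at the single screening dose is 50% or more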
HIF-2a block: HIF-2a inhibition; 786-0 RCC cells HIF-2a reporter, luciferase luminescence, overnight; inhibition, % at 18.8 µM; 360,000 compounds, 0.72% hits; AID 624352;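 active = inhibition of the luminescence signal of 40% or more relative to plate controls, in a single-dose primary screen at 18.75 µM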
TWEAK-Fn14 inh: blocks TWEAK-Fn14 interaction in a reporter cell assay; TWEAK-stimulated Fn14 reporter cells, luciferase luminescence, 8 h; inhibition, % at 10 µM; 360,000 compounds, 2% hits; AID 1159606; in the data active = inhibition above about 50%
Peg3 prom inh: Peg3 promoter activity inhibition; HeLa PEG-Prom luciferase reporter, luminescence, overnight; 360,000 compounds, 1.7% hits; inhibition, % at 20 µM;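 active = inhibition of at least 50% at 20 µM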
KKLEB cytotox: CF airway cell cytotoxicity counter-screen; KKLEB CF airway cells viability, ATPlite luminescence, overnight; active compounds read low; cells stimulated with P. aeruginosa culture filtrate; activity change (cytotoxicity), % at 5 µM; 360,000 compounds, 0.36% hits; AID 602141;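 active = corrected activity change at or below -50% at 5 µM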
CF NFkB block: inhibitors of cystic fibrosis induced NF-kB. inhibition, % at 5 µM. KKLEB NF-kB-GFP reporter, PAF-induced, GFP fluorescence overnight. 360,000 compounds, 0.86% hits;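 active = at least 50% inhibition at 5 µM, scaled per plate between neutral and stimulator controls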;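 note: PAF is a Pseudomonas aeruginosa culture filtrate used as stimulus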
Large screens that a line does not name were inactive. An excerpt weighted towards active compounds, which were near 4% of everything screened.

COC(=O)c1ccc(Oc2nc(Nc3ccccc3)nc(N(C)C)n2)cc1	none
CCN(CC)C(=O)CSc1nc2cc(OC)c(OC)cc2c(=O)n1Cc1ccc(Cl)cc1	none
O=C(Nc1nc(-c2ccc(S(=O)(=O)N3CCCC3)cc2)cs1)C1COc2ccccc2O1 (configuration not stated)	TWEAK-Fn14 inh 61
CCN(CC)S(=O)(=O)c1cc(NC(=O)CSc2nc3c(cc2C#N)C(=O)CC(C)(C)C3)ccc1C	TWEAK-Fn14 inh 55, Peg3 prom inh 54
Cc1cc(C(=O)COC(=O)c2cccn2C)c(C)n1Cc1ccco1	TROY signal inh 75.7, TWEAK-Fn14 inh 74.2
Cc1ccc(-n2cc(C(=O)c3ccccc3O)cn2)cc1	TWEAK-Fn14 inh 83
COc1ccccc1-c1nc(-c2ccccc2)nc(N2CCN(C)CC2)c1C#N	none
COc1cccc(C(C(=O)NC2CCCC2)N(Cc2ccccc2OC)C(=O)c2ccco2)c1 (configuration not stated)	TWEAK-Fn14 inh 74 (no result: TROY signal inh)
C[C@@H]1CN([C@@H](C)CO)C(=O)Cc2cc(NC(=O)Nc3ccc(F)cc3)ccc2O[C@@H]1CN(C)Cc1ccc(Cl)c(Cl)c1	TWEAK-Fn14 inh 60, Peg3 prom inh 85, CF NFkB block 52
Cc1c(CN2CCC(C(=O)Nc3cccc(-c4cccc(Cl)c4)c3)CC2)cnn1C	Peg3 prom inh 69
Cc1nc2sc(-c3ccccc3)cc2c(=O)n1-n1cccc1	none
Cc1ccc(/C=N/Nc2nc3ccccc3s2)o1	TWEAK-Fn14 inh 60
Cc1cccc(C)c1NC(=O)CN(C)C(=O)C1=COCCO1	none
CCCCNC(=O)Cn1cnc2c(cnn2-c2ccc(C)cc2)c1=O	none
O=C(NCCCn1ccnc1)c1nc(Cn2ccc([N+](=O)[O-])n2)no1	none
Cc1cc(C(=O)COC(=O)CN=C2NS(=O)(=O)c3ccccc32)c(C)n1CCc1ccc(Cl)cc1	none
Cc1cccc(C(=O)OCC(=O)Nc2nnc(-c3ccccc3)o2)c1O	none
Cc1cc(N/N=C/c2cccc(Br)c2)nc2ccccc12	none
C[C@H](CO)N1C[C@H](C)[C@@H](CN(C)C(=O)Nc2ccccc2)Oc2ccc(NS(=O)(=O)c3ccc(F)cc3)cc2C1=O	none
Cc1ccc(NC(=O)CN(C)CC(=O)Nc2ccccc2Oc2ccccc2)cc1	none
O=C(Nc1ccc(N2CCOCC2)c(Cl)c1)c1c(F)c(F)c(F)c(F)c1F	Peg3 prom inh 52
CC(C)CCN(C(=O)Nc1ccccc1)C(C)c1cccs1 (configuration not stated)	none
Cc1ccc(NC(=O)C(=O)NCCN2CCN(Cc3ccc([N+](=O)[O-])cc3)CC2)cc1	none
CC(=O)c1ccc(NC(=O)c2noc(C)c2[N+](=O)[O-])cc1	none
CN(CC(=O)Nc1ccc2c(c1)CCC2)CC(=O)Nc1ccccc1Br	none
CCCCCCCCSc1nnc(/N=C/N(C)C)s1	none
O=C(C1=C(c2ccccc2)C(=O)c2ccccc2C1=O)c1ccccc1	TROY signal inh 62, TWEAK-Fn14 inh 97, Peg3 prom inh 92, CF NFkB block 76
CCOC(=O)N1CCN(C(=O)c2ccc(Cn3c(=S)[nH]c4ccc(Br)cc4c3=O)cc2)CC1	TROY signal inh 59, TWEAK-Fn14 inh 57
CCN1CCN(C(=O)Nc2cccc3ccccc23)CC1	TROY signal inh 56
COc1ccccc1CNC(=O)c1ccccc1NC(=O)C1=C(C)OCCS1	none
Cc1ccc(NC(=O)c2cnn(-c3ccccc3)c2C)cc1	TWEAK-Fn14 inh 64
Fc1ccc(-c2nc3c4ccccc4ccn3c2Cc2ccccc2C(F)(F)F)cc1	TROY signal inh 58.8
Cc1ccccc1NC(=O)N1CCCC(c2nc(-c3ccc(F)cc3)no2)C1 (configuration not stated)	none
COc1cc(OC)c(NC(=O)c2cc3ccccc3cc2O)cc1Cl	TROY signal inh 57, TWEAK-Fn14 inh 94
COc1ccc(N(Cc2cc(=O)[nH]c3ccccc23)C(=O)C(C)C)cc1	none
COC(=O)c1cc(NC(=O)CN(c2cccc(OC)c2)S(=O)(=O)c2ccccc2)ccc1Cl	TWEAK-Fn14 inh 51
N#Cc1ccsc1NC(=O)CSc1ncnc2ccccc12	TROY signal inh 56.0
CCN(CC)S(=O)(=O)c1ccc(Nc2nc3ccccc3n3nnnc23)cc1	none
Cc1cc(C(F)(F)F)c(C#N)c(SCC(=O)Nc2nc3cc(Br)ccc3s2)n1	TROY signal inh 72, TWEAK-Fn14 inh 79
